Article PMC4336329 (PLoS ONE, 2015)
In all, about 310,000 compounds went through this assay and about 2,200 (0.71%) showed an effect of 50% or more. Effects have a minus sign here. For the sample, strong results were picked, then their nearest neighbours and some compounds at random.

What follows are compounds tested against human ether-à-go-go-related gene (hERG) potassium channel (human, UniProt Q12809) (assay: primary screen, population patch clamp on CHO cells stably expressing hERG; higher = less effect of the substance).
Chain of human ether-à-go-go-related gene (hERG) potassium channel (Q12809 whole entry, looked up): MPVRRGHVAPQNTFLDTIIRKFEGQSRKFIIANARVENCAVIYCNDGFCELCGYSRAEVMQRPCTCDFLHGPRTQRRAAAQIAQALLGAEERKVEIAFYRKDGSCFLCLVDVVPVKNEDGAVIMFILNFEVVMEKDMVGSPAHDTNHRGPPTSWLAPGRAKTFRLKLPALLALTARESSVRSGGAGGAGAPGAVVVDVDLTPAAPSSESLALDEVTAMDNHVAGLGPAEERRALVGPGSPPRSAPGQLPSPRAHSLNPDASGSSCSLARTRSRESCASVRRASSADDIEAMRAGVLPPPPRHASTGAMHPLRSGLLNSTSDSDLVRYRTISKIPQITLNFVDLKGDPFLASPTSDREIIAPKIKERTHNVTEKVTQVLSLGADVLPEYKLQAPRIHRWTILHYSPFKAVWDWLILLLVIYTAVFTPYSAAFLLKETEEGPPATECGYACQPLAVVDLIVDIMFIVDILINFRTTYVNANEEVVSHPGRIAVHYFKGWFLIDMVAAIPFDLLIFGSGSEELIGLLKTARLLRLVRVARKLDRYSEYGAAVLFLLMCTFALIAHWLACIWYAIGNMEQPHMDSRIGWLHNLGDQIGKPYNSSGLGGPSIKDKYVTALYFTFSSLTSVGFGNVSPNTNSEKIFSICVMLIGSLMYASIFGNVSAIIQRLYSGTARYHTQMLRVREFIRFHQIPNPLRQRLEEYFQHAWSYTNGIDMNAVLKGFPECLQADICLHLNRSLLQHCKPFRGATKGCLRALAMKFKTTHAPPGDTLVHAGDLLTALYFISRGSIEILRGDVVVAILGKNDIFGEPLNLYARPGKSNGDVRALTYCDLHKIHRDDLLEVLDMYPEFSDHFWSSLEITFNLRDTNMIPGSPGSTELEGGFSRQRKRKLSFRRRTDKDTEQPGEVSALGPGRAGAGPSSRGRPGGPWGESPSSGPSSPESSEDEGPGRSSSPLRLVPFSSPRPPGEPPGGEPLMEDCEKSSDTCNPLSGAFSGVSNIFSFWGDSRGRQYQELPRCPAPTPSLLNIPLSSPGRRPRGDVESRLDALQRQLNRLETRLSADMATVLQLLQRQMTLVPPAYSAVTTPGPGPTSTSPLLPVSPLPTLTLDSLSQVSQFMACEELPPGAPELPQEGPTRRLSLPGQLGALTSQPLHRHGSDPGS

| Structure (SMILES) | hERG current change (%, negative = inhibition) at 1uM [%] |
| --- | --- |
| Cc1ccc2nc(N(CCCN(C)C)C(=O)c3ccco3)sc2c1.Cl | -9.63 |
| Cc1nc2cc(NCc3nc4ccccc4n3Cc3ccccc3)ccc2n1C | -61.7 |
| COc1ccc(/C=C/CN2CCCC(CCC(=O)NCc3ccc(F)c(F)c3)C2)cc1 (stereo not drawn) | -54.3 |
| CCO[C@@H]1OC(C(=O)N2CCN(Cc3ccc4c(c3)OCO4)CC2)=C[C@H](c2ccc(C(F)(F)F)cc2)[C@H]1CCCO | 3.44 |
| CCOc1cc(S(=O)(=O)N2CCN(CC)CC2)ccc1Cl | 6.75 |
| Cc1ccc(S(=O)(=O)N(CC(O)CN2C(=O)NC(C)(C)C2=O)c2ccccc2)cc1 (stereo not drawn) | -28.4 |
| O=C(NC1CCCCC1)N1CCC(c2nc3ccc(Cl)cc3[nH]2)CC1 | 6.29 |
| O=C(CSc1nnc(NC(=O)c2ccc(F)cc2F)s1)NC1CC1 | 14.9 |
| Cc1ccc(NC(=S)NCCN(C2CCCCC2)C2CCCC2)cc1 | -10.5 |
| CN(C)S(=O)(=O)c1cc(NC(=O)CNCCN2CCOCC2)ccc1Cl.O=C(O)C(=O)O | 7.62 |
| Cc1csc(NC(=O)CSc2nnc(C)n2Cc2ccco2)n1 | 7.95 |
| COc1nc2ccccc2c(=O)n1-c1ccc(C)cc1 | 7.4 |
| O=[N+]([O-])c1ccc(N2CCN(Cc3ccc4c(c3)OCO4)CC2)nc1 | -29.2 |
| Cc1ccccc1CN1CCN(CC(=O)NCCCN2CCN(c3ccc(F)cc3)CC2)C1=O | -52 |
| CC(C)Cn1c(N)c(C(=O)NCCN2CCOCC2)c2nc3ccccc3nc21 | -71.5 |
| Cc1ccc(S(=O)(=O)N2CCN(c3ccccc3)CC2)cc1C | 12.5 |
| CN(C)c1ccc(C(CNC(=O)c2ccco2)N2CCCC2)cc1 (stereo not drawn) | 13.2 |
| Cc1cccc(C2c3[nH]c4ccccc4c3CCN2C(=O)c2cc(CC(C)C)nc(C)n2)n1 (stereo not drawn) | 14 |
| O=[N+]([O-])c1ccc(-c2ccc(S(=O)(=O)NCCN3CCCC3)cc2)cc1 | -77.3 |
| Cc1cccc(C(=O)NCC(=O)N2CC=C(c3ccccc3)CC2)c1 | -1.82 |
| CC(NC(=O)c1ccc2c(c1)OCCO2)c1ccc(S(N)(=O)=O)cc1 (stereo not drawn) | -3.42 |
| COc1cc(/C=C2\SC(N3CCc4ccccc4C3)=NC2=O)cc(OC)c1OC | 5.93 |

| Structure (SMILES) | hERG current change (%, negative = inhibition) at 1uM [%] |
| --- | --- |
| CC(CCc1ccccc1)NC(=O)COC(=O)c1ccc([N+](=O)[O-])cc1 (stereo not drawn) | 5.37 |
| Cc1ccc(CN=C(N)Nc2nc(C)cc(C)n2)cc1.Cl | -19.5 |
| Cc1c(N=C2NC(=O)/C(=C/c3cccc([N+](=O)[O-])c3)S2)c(=O)n(-c2ccccc2)n1C | 12.1 |
| CN(C)S(=O)(=O)c1cccc(C(=O)OCC(=O)N2CCCC2=O)c1 | 12.1 |
| COc1ccccc1NC(=O)Nc1ccc(N2CCOCC2)cc1 | 10.4 |
| CN1CCN(CCOCCOc2ccc(Br)cc2Cl)CC1.O=C(O)C(=O)O | 10.1 |
| COc1ccc(CCNC(=O)CO/N=C/c2cc3c(cc2Br)OCO3)cc1OC | 14.5 |
| O=C1CC2(CCN(C(=O)c3ccc(F)cc3)CC2)Oc2ccccc21 | -42.2 |
| COc1cccc(CC2(CO)CCCN(Cc3c(C)cc(C)cc3-n3cccn3)C2)c1 (stereo not drawn) | -93.1 |
| Cc1cc(C)n2nc(NCc3cccc(Br)c3)nc2n1 | -32.1 |
| C/C(=N\O)c1ccc2c(c1)CC(C)O2 (stereo not drawn) | 13.6 |
| CC(=O)Nc1ccc(S(=O)(=O)NCCC(=O)OCC(=O)c2ccccc2)cc1 | 6.41 |
| CCCCN(C)C(=O)C1CCN(Cc2cccc(OCc3ccccc3)c2)CC1.O=C(O)C(=O)O | -35.6 |
| CCn1cc(C(=O)N2CCC3(CC2)OCCO3)c(=O)c2cc(S(=O)(=O)N3CCCC3)ccc21 | 15.9 |
| O=C(CSc1cn(Cc2ccccc2)c2ccccc12)N1CCOCC1 | -4.92 |
| COc1ccccc1N1CCN(S(=O)(=O)c2c(C)sc3ncn(CC(=O)NCCN(C)C)c(=O)c23)CC1 | 10.8 |
| N#C/C(=C\c1ccc(OCCN2CCOCC2)cc1)C(=O)Nc1ccccc1F | 12.6 |
| Br.N=c1n(CCN2CCOCC2)c2ccccc2n1CC(=O)c1ccc(Cl)c(Cl)c1 | -69.1 |
| CCOC(=O)C1(CC2CCCCO2)CCN(Cc2cn[nH]c2-c2cccc(F)c2)CC1 (stereo not drawn) | -27.2 |
| O=C(O)c1cccc(O)c1O | 8.42 |
| CCOc1ccc(NC(=O)COc2ccc(C(=O)NCCc3ccccc3)cc2)cc1 | 3.64 |
| O=Cc1cc([N+](=O)[O-])ccc1N1CCN(Cc2ccc3c(c2)OCO3)CC1 | -66.7 |

| Structure (SMILES) | hERG current change (%, negative = inhibition) at 1uM [%] |
| --- | --- |
| CCNC(=S)N1CCc2ccccc2C1 | 9.59 |
| Cc1ccc(NC(=O)CN(C)C(=O)Cn2c(=O)oc3ccccc32)cc1 | 7.84 |
| CCOC(=O)c1c(CSc2ccsc2)n(C)c2cc(Br)c(O)c(CN(C)C)c12.Cl | -88.5 |
| CNC(=O)C1CCN(S(=O)(=O)c2c(C)noc2/C=C/c2ccc(C)cc2)CC1 | 10.2 |
| COc1cc2c(=O)n(CCC(=O)NCC3CCCO3)c(=O)n(CC(=O)Nc3ccc(C)c(C)c3)c2cc1OC (stereo not drawn) | 11.6 |
| O=C(Nc1ccccc1Cl)c1ccc(S(=O)(=O)NCC2CCCO2)cc1 (stereo not drawn) | -7.62 |
| CCOc1ccc(C(=O)N2CCN(c3ccccc3)CC2)cc1OCC | 1.55 |
| COc1cc(OC)cc(C(=O)NC(=S)Nc2nnn(C)n2)c1 | 13 |
| COc1ccc(S(=O)(=O)NCC(c2cccnc2)N2CCN(Cc3ccccc3)CC2)cc1 (stereo not drawn) | -26.7 |
| COc1ccccc1C1CCN(Cc2ccc(C)cc2)CC1 | -61.2 |
| CCN(c1ccccc1)S(=O)(=O)c1ccc(Cl)c(C(=O)NCC2CCCO2)c1 (stereo not drawn) | 2.1 |
| COc1ccc2[nH]cc(CCNC(=O)CCC3CCCCC3)c2c1 | 1.77 |
| CC(C)C[C@H]1CN=C(Nc2ccccc2)N1CCC(C)c1ccccc1 (stereo partly drawn) | -8.04 |
| COc1ccc(S(=O)(=O)Nc2ccccc2OC)cc1NC(=O)c1cc2ccccc2oc1=O | -4.91 |
| CN1CCN(c2ccc([N+](=O)[O-])cc2C(=O)c2ccccc2)CC1 | -17.5 |
| Brc1ccc(-c2cn3c(n2)CCc2ccc4cccnc4c2-3)cc1 | 10.5 |
| CN(Cc1ccc(F)cc1)C(=O)c1ccc(NC(=O)CC2SC(N3CCCC3)=NC2=O)cc1 (stereo not drawn) | 8.82 |
| O=C(Nc1cccc(C(=O)O)c1)/C(=C\c1ccc2c(c1)OCO2)NC(=O)c1ccccc1 | 3.01 |
| CC(C)Oc1ccc(CN2CCC(n3nccc3NC(=O)c3cccnc3)CC2)cc1 | -52.6 |
| Cc1cc(C)n(-c2nc(C)nc(NCc3ccccc3)n2)n1 | -61.6 |
| COc1ccc(-c2cc3ccccc3n2CC(O)CN2CCOCC2)cc1 (stereo not drawn) | 2.37 |
| CCOC(=O)CON1C(=O)C(C)(C)N(OCC(=O)OCC)C(=O)C1(C)C | 15.7 |

| Structure (SMILES) | hERG current change (%, negative = inhibition) at 1uM [%] |
| --- | --- |
| CC(C)(C)C(=O)NC1CCN(S(=O)(=O)c2ccccc2F)CC1 | 7.45 |
| COc1ccc(C2=NOC(C(=O)N3CCN(C(=O)c4ccco4)CC3)C2)cc1OC (stereo not drawn) | 15.8 |
| COc1ccc(NC(=O)Nc2cccc(OC)c2)cc1 | -2.63 |
| Cc1ccc(C)c(NC(=O)Cn2nc(-c3ccccc3)nc2-c2ccccc2)c1 | 16.6 |
| O=C(c1cc(-c2ccncc2)nc2ccccc12)N1CCN(c2ccccn2)CC1 | -64 |
| CCCCN(C(=O)c1ccc(C)c(S(=O)(=O)N2CCOCC2)c1)c1c(N)n(CC(C)C)c(=O)[nH]c1=O | -57.9 |
| O=C(CCc1nnc2ccc(N3CCCC3)nn12)Nc1cc(F)ccc1F | -9.58 |
| O=C(CCc1nnc2n(CCc3ccccc3)c(=O)c3ccccc3n12)NCCCN1CCCCC1 | -9.25 |
| O=C(Nc1ccc(Cl)cc1)Nc1nnc(Cc2ccc([N+](=O)[O-])cc2)s1 | 13.9 |
| O=C(CSc1ccc2nnc(-c3cccnc3)n2n1)NCc1ccc2c(c1)OCO2 | 4.47 |
| C[C@@H](C(=O)OCC(=O)NCCc1ccc(S(N)(=O)=O)cc1)N1C(=O)C2CCCCC2C1=O (stereo partly drawn) | 12 |
| COc1cccc(-c2nnc(-c3ccco3)o2)c1 | 14.6 |
| N=c1c(C(=O)NC2CCCCC2)cc2c(=O)n3ccccc3nc2n1Cc1ccco1 | -59.1 |
| O=C(CN1CCN(Cc2ccccc2)CC1)Nc1ccc([N+](=O)[O-])cc1C(=O)Nc1ccccc1F | -56.8 |
| O=C(NCc1cccs1)c1ccccc1 | 7.23 |
| CCOc1ccc2c(c1)sc(N)[n+]2Cc1cc(C)cc2cccnc12.[Br-] | -56.2 |
| CCCCCCN1C=CC=C/C1=C\C=C(C#N)C#N | -69.9 |
| COc1ccc(C(=O)N2CCN(C(C)=O)CC2)cc1S(=O)(=O)N1CCOCC1 | 14.4 |
| Cc1ccc(S(=O)(=O)N2CCN(c3nc(CN4CCCC4)nc4sc(C)c(C)c34)CC2)cc1 | -48.8 |
| O=C1NCCN(Cc2cccc(Oc3ccccc3)c2)C1CC(=O)N1CCCO1 (stereo not drawn) | 12.1 |
| Cc1ccc(N2C(=O)CC(NCc3ccc4c(c3)OCO4)C2=O)cc1Cl (stereo not drawn) | -12.2 |
